# Records with an inconclusive call do not appear. Values without a mark were called inactive. Calls of active or inactive are those of the source. Calls follow the shape of the dose curve; as a rule, active = well fitted inhibition curve with a large enough effect; inconclusive = small, poorly fitted or top-dose-only effect; inactive = flat fitted curve, though single readings scatter.
# What was measured:
# Assay in all cases: Cytotoxic Profiling of Annotated Libraries Using Quantitative High-Throughput Screening (AID 1296008); also: nearly all actives have a fitted effect of over 60% in size
# Conditions in all cases: Five cell lines viability, CellTiter-Glo ATP luminescence, 48-72 h; max response: hits give low values
# [1] = tested on: CRL-7250
# How it was run: (§1)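 Cytotoxicity was measured as CellTiter-Glo ATP luminescence, read after 10 min at room temperature. Compound treatment of the cells lasted 48 or 72 hr at 37 degrees Celsius in a qHTS format.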
# [2] = tested on: HEK293
# How it was run: as §1
# [3] = tested on: KB-3-1
# How it was run: as §1
# % is scaled to controls: 0 for no effect and ±100 for the full control effect; potency is read from the fitted curve at half-maximal effect.
compound,measurement,setting,value
O=C1CC2(CCCC2)[C@H](O)C(=O)N1CCCCN1CCN(c2ncccn2)CC1,max response,[1],2.44%
same,max response,[2],-2.49%
same,max response,[3],-7.77%
CC1OC2OC(=O)C3(C)CC4=C(CO)C5=C(CC(=O)C4(C)C(C1=O)C23)C(C)(C)OC(=O)C5 (centres undefined),max response,[1],-28.4%
same,max response,[2],-12.2%
same,max response,[3],2.12%
C=C1OC2CC(C(=O)O)C=CC2NC1=O (centres undefined),max response,[1],-1.3%
same,max response,[2],3.15%
same,max response,[3],3.04%
CC1CCC2(OC1)OC1CC3C4CCC5C[C@@H](O[C@@H]6O[C@H](CO[C@@H]7OC[C@@H](O)[C@H](O)[C@H]7O)[C@H](O)[C@H](O)[C@H]6O)CC[C@]5(C)C4CC[C@]3(C)C1C2C (some centres undefined),max response,[1],-3.87%
same,outcome,[2],inactive
same,max response,[3],9.78%
CCO[C@@H]1OC(=O)C[C@@H]1NC(=O)[C@@H]1CCCN1C(=O)[C@@H](NC(=O)c1ccc(N)c(Cl)c1)C(C)(C)C,max response,[1],1.63%
same,max response,[2],1.39%
same,max response,[3],2.91%
C=CC(C)(O)C(O)CC1C(C)(O)C(O)C(O)C2C(C)(C)CCCC21C (centres undefined),max response,[1],1.81%
same,max response,[2],-10.3%
same,max response,[3],-10.5%
C[S+](CC[C@H](N)C(=O)[O-])C[C@H]1O[C@@H](n2cnc3c(N)ncnc32)[C@H](O)[C@@H]1O (some centres undefined),max response,[1],-13.4%
same,max response,[2],3.53%
same,max response,[3],3.65%
O=C1NC(Cc2c[nH]c3ccccc23)C(=O)NC1Cc1c[nH]c2ccccc12 (centres undefined),max response,[1],-0.609%
same,outcome,[2],inactive
same,outcome,[3],inactive
CN(C)c1nc(NC2CCC(NCCc3ccc(Br)cc3OC(F)(F)F)CC2)nc2ccccc12 (centres undefined),Potency,[1],18.4 µM (active)
same,Potency,[2],5.17 µM (active)
same,Potency,[3],4.61 µM (active)
C[C@H](C(=O)NC1CCCC1)N(C(=O)Cn1nnc(-c2ccc3c(c2)OCO3)n1)C1CCCCC1,outcome,[1],inactive
same,max response,[2],2.96%
same,max response,[3],5.01%
NC(=O)[C@H](O[C@@H]1O[C@H](CO)[C@@H](O)[C@H](O)[C@H]1O)c1ccccc1,outcome,[1],inactive
same,max response,[2],-3.01%
same,outcome,[3],inactive
CC1(C)CC[C@]23CO[C@@]4(CCC5[C@@]6(C)CC[C@H](O[C@@H]7OC[C@H](O[C@@H]8O[C@H](CO)[C@@H](O)[C@H](O)[C@H]8O)[C@H](O)[C@H]7O[C@@H]7O[C@H](CO)[C@@H](O[C@@H]8O[C@H](CO)[C@@H](O)[C@H](O)[C@H]8O)[C@H](O)[C@H]7O)[C@@](C)(CO)C6CC[C@@]5(C)[C@]4(C)C[C@H]2OC2OCC(O)C(O)C2O)C3C1 (some centres undefined),Potency,[1],1.55 µM (active)
same,Potency,[2],2.45 µM (active)
same,max response,[3],-11.5%
C[C@H](Nc1ncnc2nc[nH]c12)c1cc2ccc(F)cc2nc1-c1ccccn1,max response,[1],-2.06%
same,outcome,[2],inactive
same,outcome,[3],inactive
Cc1cc(Nc2cc(N3CCN(C)CC3)nc(/C=C/c3ccccc3)n2)n[nH]1,Potency,[1],5.8 µM (active)
same,Potency,[2],3.66 µM (active)
same,Potency,[3],1.16 µM (active)
CC1(C)[C@@H](O)CC[C@]2(C)[C@H]3CC=C4[C@@H]5C[C@](C)(C(=O)O)CC[C@]5(C)CC[C@@]4(C)[C@]3(C)CC[C@@H]12,max response,[1],-5.83%
same,max response,[2],2.45%
same,max response,[3],8.76%
C=CC1C(OC2OC(CO)C(O)C(O)C2O)OC=C2C(=O)N3C(C(=O)O)Cc4c([nH]c5ccccc45)C3CC21 (centres undefined),outcome,[1],inactive
same,max response,[2],0.732%
same,max response,[3],6.21%
CCOc1cc(N2CCC(O)CC2)ccc1Nc1ncc2c(n1)N(C1CCCC1)CCC(=O)N2C,Potency,[1],6.51 µM (active)
same,Potency,[2],5.8 µM (active)
same,Potency,[3],7.31 µM (active)
COc1cc(O)cc(C)c1C(=O)OC1C(CO)OC(OC2C(O)C(O)C(O)C(O)C2O)C(O)C1O (centres undefined),max response,[1],-0.0302%
same,max response,[2],4.85%
same,max response,[3],2.63%
CC1(C)CC[C@]2(C(=O)O)CC[C@]3(C)C(=CCC4[C@@]5(C)C[C@@H](O)[C@H](O)C(C)(C)C5CC[C@]43C)C2C1 (some centres undefined),outcome,[1],inactive
same,outcome,[2],inactive
same,outcome,[3],inactive
C=C1C(O)C(O)C2(CC3C(C)=CCC4C(C)(CO)CCCC34C)OC2C1O (centres undefined),max response,[1],-2.93%
same,max response,[2],-13.5%
same,max response,[3],-3.07%
COC1CC(O[C@H]2CC[C@@]3(C)C(=CC[C@]4(O)C3[C@H](OC(C)=O)[C@@H](OC(=O)c3ccccc3)[C@]3(C)[C@@H](C(C)=O)CC[C@@]34O)C2)OC(C)C1OC1CC(OC)C(OC2CC(OC)C(OC3OC(C)C(OC4OC(CO)C(O)C(O)C4O)C(OC)C3O)C(C)O2)C(C)O1 (some centres undefined),outcome,[1],inactive
same,max response,[2],1.75%
same,max response,[3],0.0608%
CC1=CC(=O)[C@H]2C(C)(C)CCC[C@]2(C)[C@@]1(O)CO,max response,[1],-8.81%
same,max response,[2],-15.2%
same,max response,[3],7.19%
COc1cc2ncnc(N3CCC(Oc4cnc5ccccc5n4)C3)c2cc1OC (centres undefined),Potency,[1],6.51 µM (active)
same,Potency,[2],0.366 µM (active)
same,Potency,[3],1.03 µM (active)

# — PubChem BioAssay (NCATS)
